Screening results deposited in PubChem BioAssay by National Center for Advancing Translational Sciences (NCATS).
HT1080NT lethal: qHTS for induction of synthetic lethality in tumor cells producing 2HG: qHTS for the HT-1080-NT fibrosarcoma cell line; HT-1080-NT fibrosarcoma viability, CellTiter-Glo ATP luminescence, 48 h; Potency, µM (top dose mostly 46.1 µM), inactives show top-dose activity, negative = less viability, hits mostly cytotoxic; 360,000 tested, 1.6% active; AID 686970, 2013;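 note: NT is the 2HG producing partner of a matched IDH1 knockdown line; 0% = DMSO-treated cells and -100% = media-only wells without cells; nearly all actives have a fitted effect of over 55% in size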
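Compounds were tested in concentration-response format on HT-1080-NT cells for 48 hours at 37 degrees C. Cell viability came from CellTiter-Glo luminescence; curves were classified by r2, response magnitude and activity.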
TDP1 cell CPT: qHTS for Inhibitors of human tyrosyl-DNA phosphodiesterase 1 (TDP1): qHTS in cells in presence of CPT; Potency, µM (series often up to 46.2 µM), inactives show at the highest dose activity change, negative = growth inhibition, most hits filed as inhibitors; 420,000 tested, 12% active; chicken DT40 Tdp1-/-;hTDP1 cells + 20 nM CPT, ATP luminescence, 48 h; note: % is set by controls: 0 for no effect and ±100 for the full control effect; nearly all actives have a fitted effect of over 55% in size
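Chicken DT40 Tdp1-/- cells complemented with human TDP1, 400 cells/well, exposed to compounds plus 20 nM camptothecin for at least 48 h at 37 C; viability read as ATP content by CellTiter-Glo luminescence.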
TGFb inhibitor: qHTS for Inhibitors of TGF-b | HepG2 CAGA-GFP TGF-b/SMAD3 reporter, GFP fluorescence, 18 h; TGF-beta stimulated, 500 pg/mL final | Potency, µM (top dose mostly 46.1 µM), for the others: top-dose activity, negative = inhibition, actives largely listed as inhibitors | AID 588855, 2011 | 410,000 tested, 1.2% active; note: % is set by controls: 0 for no effect and ±100 for the full control effect; nearly all actives have a fitted effect of over 65% in size
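Read-out: total well GFP (ex488/em500-530) summed from mean per-cell fluorescence. Cells: HEPG2 CAGA-GFP, 1% FBS DMEM, 18 h at 37 degrees C with 500 pg/mL final TGF-beta. Unstimulated wells served as the full-inhibition control; stimulated DMSO wells = 0%.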
DT40 TDP1 no CPT: qHTS for Inhibitors of human tyrosyl-DNA phosphodiesterase 1 (TDP1): qHTS in cells in absence of CPT; DT40 Tdp1-/- hTDP1 cells, no CPT, ATP luminescence, 48 h; Potency, µM (titrated, usually from 46.2 µM), for inactives: top-dose activity change, negative = growth inhibition, usual class: inhibitors; 420,000 tested, 15% active; note: % is set by controls: 0 for no effect and ±100 for the full control effect; nearly all actives have a fitted effect of over 55% in size
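Chicken DT40 Tdp1-/- cells stably complemented with human TDP1 were seeded at 400 cells/well with DMSO in place of 20 nM camptothecin. After compound pinning, cells grew at least 48 hr at 37 °C; viability read by CellTiter-Glo luminescence.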
HT1080 IDH1KD tx: qHTS for induction of synthetic lethality in tumor cells producing 2HG: qHTS for the HT-1080-IDH1KD cell line. HT-1080 IDH1 knockdown viability, ATP luminescence, 48 h. Potency, µM (doses to about 46.1 µM), inactives show at the top dose activity, negative = toxicity, usual class: cytotoxic. 360,000 tested, 2% active. AID 686971, 2013;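 note: 0% = DMSO wells and -100% = cell-free medium wells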
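Cytotoxicity counter-line: IDH1KD HT-1080, 48 h, CellTiter-Glo. Curves classed by r2, magnitude and activity.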
HepG2 viability: qHTS for Inhibitors of TGF-b: Cytotox Counterscreen; HepG2 CAGA-GFP viability, ATP luminescence, 18 h; Potency, µM (top dose mostly 46.1 µM), for inactives: at the top dose activity change, negative = cytotoxicity, actives largely listed as cytotoxic; 410,000 tested, 0.76% active; AID 588856, 2011
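CellTiter-Glo luminescence gave cytotoxicity after 18 hours at 37 degrees C. The cells were HepG2 CAGA-GFP in 1% FBS DMEM, stimulated with 500 pg/mL TGF-beta after compound addition. %Activity was normalised to no-cell wells (complete cell-killing) and DMSO (no toxicity), and curves were fitted and classified.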
* hit, by the source's call; ? = inconclusive; . = not tested or not shown; ! = repeats disagree; [ ] = another dose, or the depositor's remark. Compounds with a hit are over-represented: about 17% of the library has one in this group of screens. Calls come from the whole dose curve; as a rule, active = well fitted curve in the direction sought with a large enough effect; inconclusive = small, poorly fitted or top-dose-only effect, or another doubt; inactive = no such curve, though single readings can be large; an effect the other way counts as inactive or inconclusive. Potency is the fitted concentration of half-maximal effect.

SMILES	HT1080NT lethal	TDP1 cell CPT	TGFb inhibitor	DT40 TDP1 no CPT	HT1080 IDH1KD tx	HepG2 viability
O=C(NNc1ccnc2cc(Cl)ccc12)C1CCCCC1	3.66µM*	0.92µM*	-25.8%	0.651µM*	?	16.3%
CN(CCCNC(=O)CSc1cc(=O)n(C)c2cc(Cl)ccc12)Cc1ccccc1	?	?	?	-19.0%	20.6µM*	-42.0%
CC1CCN(C(=O)c2ncn3c2c(=O)[nH]c2ccc(Br)cc23)CC1	1.7%	-1.2%	-9.6%	-2.0%	2.1%	-21.2%
CCc1ccc(NC(=O)CSc2nccn(-c3ccc4c(c3)OCCO4)c2=O)cc1	-20.2%	18.4µM*	-42.7%	?	-29.6%	-13.2%
Cc1cccc(NC(=O)/C(C#N)=C/c2cccc([N+](=O)[O-])c2)n1	6.1%	-5.3%	?	-23.4%	2.9%	-19.6%
CN(CCOc1ccccc1)S(=O)(=O)c1ccc2oc3ccccc3c2c1	0.0%	?	-47.8%	23.1µM*	-6.9%	-4.9%
Cc1ccc(N(CC(=O)NCc2ccccc2)C(=O)c2csnn2)c(C)c1	-3.4%	-5.1%	-12.3%	-13.3%	2.5%	-2.6%
CCOc1cc(C#N)c(NC(=O)c2ccco2)cc1OCC	?	11.6µM*	2.4%	6.51µM*	?	-15.0%
COc1ccc(NC(=O)c2ccc(-c3ccc([N+](=O)[O-])cc3)o2)cc1OC	2.9%	13µM*	-14.3%	16.4µM*	1.7%	-4.0%
O=C(N/N=C/c1ccc(O)c(O)c1)c1cc(-c2ccccc2)nc2ccccc12	-9.9%	8.2µM*	-0.4%	?	-28.0%	-34.2%
COc1cccc(N2CCN(C(=O)c3ccc(CS(=O)Cc4ccc(Cl)cc4)o3)CC2)c1 (stereo not drawn)	-8.6%	?	-3.7%	18.4µM*	-2.5%	-23.0%
Nc1nc(-c2ccc(NC(=O)c3ccco3)cc2)cs1	7.31µM*	0.5%	14.1%	?	16.4µM*	-25.5%
COc1cccc(C(=O)c2cn(CC(=O)NCCc3ccccc3)c3nc(C)ccc3c2=O)c1	.	-21.4%	?	?	.	-10.2%
CC(C)N1CC(C(=O)Nc2ccc(C#N)cc2)CC1=O (stereo not drawn)	0.4%	-7.2%	24.0%	27.7%	7.0%	20.7%
O=C(CCn1ccc2cc(S(=O)(=O)N3CCCC3)ccc21)NCc1cccc(F)c1	-0.3%	?	2.2%	?	0.1%	-11.1%
CCCC(=O)OC[C@@H](OC(=O)CCC)[C@@H](OC(=O)CCC)[C@H](Cn1c2nc(=O)[nH]c(=O)c-2nc2cc(C)c(C)cc21)OC(=O)CCC	.	6.68µM*	.	5.96µM*	.	.
Cc1ccc(CN(Cc2ccco2)C(=O)c2ccc(OCC(C)C)cc2)cc1	.	?	?	16.4µM*	.	-34.5%
CCn1c2ccc(C)cc2c2nnc(NN)nc21	-4.6%	18.4µM*	14.1µM*	9.2µM*	-16.7%	-29.6%
CC(C)[C@H](NC(=O)c1ccccc1Cl)C(=O)OCC(=O)N1CCCCC1	-2.3%	13.7%	-13.4%	-16.6%	-1.7%	-11.9%
Cc1ccc(-c2nc3ccccn3c2Nc2ccc3c(c2)OCCO3)s1	.	-15.2%	-15.2%	-4.7%	.	-27.0%
O=C(COc1ccc(Cl)cc1)NCCc1csc(-c2ccc(F)cc2)n1	.	16.4µM*	-13.8%	14.6µM*	.	-36.1%
CCOC(=O)C1CCCN(C2=C(NS(=O)(=O)c3ccc(Br)cc3)C(=O)c3ccccc3C2=O)C1 (stereo not drawn)	?	18.4µM*	?	16.4µM*	-16.2%	-91.1%
Cc1cccc(C)c1NC(=O)c1nc(S(=O)(=O)Cc2ccccc2)ncc1Cl	16.4µM*	2.59µM*	11.2µM*	2.91µM*	8.2µM*	-177.9%
COc1cccc(NC(=O)NC(=O)c2c(C)cc(Cl)nc2Cl)c1	0.0%	-15.4%	?	10.5%	-8.5%	9.2%
O=C(Cc1ccc(S(=O)(=O)N2CCCC2)s1)Nc1cccc([N+](=O)[O-])c1	-7.3%	?	?	16.4µM*	-6.6%	-9.2%
SMILES	HT1080NT lethal	TDP1 cell CPT	TGFb inhibitor	DT40 TDP1 no CPT	HT1080 IDH1KD tx	HepG2 viability
COC(=O)[C@@H]1CCCN1C(=O)c1c(OC)cc(=O)n2c1CCN(Cc1ccc3c(c1)CCO3)CC2	.	27.5%	.	-3.5%	.	.
COc1ccccc1CCNC(=O)C(C)Sc1nc(-c2ccccc2)cc(C(F)(F)F)n1 (stereo not drawn)	.	16.4µM*	-9.6%	14.6µM*	.	-44.4%
CC(CNC(=O)C(=O)NC(C)CCc1ccccc1)Cc1ccccc1 (stereo not drawn)	-14.1%	-4.3%	10.2%	-3.5%	-15.9%	3.3%
Cn1nc(C(C)(C)C)cc1C(=O)N1CCCCC1c1cc(C(=O)Nc2ccccc2)no1 (stereo not drawn)	-3.9%	20.6µM*	-15.9%	23.1µM*	1.7%	-17.9%
Cc1ccc(OCCOc2ccc(S(=O)(=O)N3CCCC3)cc2C(N)=O)cc1	-1.0%	-1.1%	-5.5%	-24.3%	-0.7%	-9.6%
Cc1ccc(-c2c[n+](CC(=O)c3cccs3)c3n2CCC3)cc1	-23.7%	3.66µM*	?	3.26µM*	-3.8%	8.2%
Cc1c(C(=O)Nc2nc(-c3ccccn3)cs2)oc2ccccc12	?	5.17µM*	?	3.66µM*	?	-22.8%
CN(C)CC/C=C1\c2ccccc2Sc2cc(F)c(Cl)cc21	25.9µM*	16.4µM*	?	16.4µM*	11.6µM*	-41.6%
